EBV LMP1 NFkB – EBV LMP1-driven NF-kappaB luciferase reporter inhibitors, primary screen, cell-based, luminescence, single point; LMP1-induced NF-kappaB luciferase reporter cells; inhibition, % at 12.5 µM; 350,000 compounds, 0.69% hits; in the data active = inhibition above about 41%; inconclusive = no clear call, values can overlap the other calls;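 note: 0% = neutral control wells and 100% = reference inhibitor control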
EWS-Fli block – EWS/Fli-driven NR0B1 reporter inhibitors, primary screen, A673 cells, NR0B1 luciferase, luminescence, MLPCN library; viability-normalised; inhibition, % at 12.6 µM; 350,000 compounds, 0.67% hits; AID 651661, 2012;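 active = mean inhibition of at least 50% after viability correction, with every replicate also passing that limit; inconclusive = mean reaches 50% but only one of two replicates passes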;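 note: firefly luciferase signal divided by Alamar Blue viability fluorescence both relative to DMSO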
TROY NFkB inh – inhibitors of TROY-driven NF-kB signaling, primary screen, Q293 LMP1-TROYcd cells, NF-kB luciferase, uHTS. Q293 LMP1-TROYcd NF-kB luciferase reporter, 4 h. inhibition, % at 10 µM. 360,000 compounds, 0.98% hits;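 active = compounds whose plate-normalised and pattern-corrected inhibition of the luciferase reporter signal at the single screening dose is 50% or more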
LGR2 inh – inhibitors of bursicon-induced LGR2 CRE-luciferase signal, primary screen, cell-based, HEK293, CRE-luciferase reporter, bursicon stimulation | Drosophila bursicon receptor LGR2 (rickets) | bursicon-stimulated, 4 h | inhibition, % at 9.99 µM | 380,000 compounds, 0.35% hits;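 active = drop in luminescence signal, shown as inhibition above about 50% in the replicate tests, limit read from the data, passing the limit was not always enough; inconclusive = probably only some replicates passing the limit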;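 note: agonist challenge used bursicon conditioned medium at about half maximal strength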
TWEAK-Fn14 inh – inhibitors of TWEAK-Fn14 signaling, primary screen, luciferase reporter cells, uHTS | TWEAK-stimulated Fn14 reporter cells, luciferase luminescence, 8 h | inhibition, % at 10 µM | 360,000 compounds, 2% hits; in the data active = inhibition above about 50%
* hit, by the source's call; ? = inconclusive; . = no result given; ! = not active in a repeat. A selection: hits, their analogues and other compounds. The true share with any hit is near 2.6%.

SMILES	EBV LMP1 NFkB	EWS-Fli block	TROY NFkB inh	LGR2 inh	TWEAK-Fn14 inh
N#C[C@H]1[C@H](c2ccc(C#Cc3ccccc3F)cc2)[C@H](CO)N1C(=O)C1CC1	.	-36	.	62*	.
CCOC(=O)/C(=C/c1c(C)n(C)c2ccc([N+](=O)[O-])cc12)C(C)=O	9	7	50*	36	73*
O=S(=O)(C/C(=C/CO)S(=O)(=O)c1ccccc1)c1ccccc1	93*	.	33	.	66*
CC(=O)NC(c1ccco1)c1cc(F)c2cccnc2c1O (stereo not drawn)	32	26	-7	2	9
O=C(CCl)NCc1cc(-c2ccc(Cl)cc2)no1	-11	62*	-4	15	7
CSc1nc(N2CCOCC2)c2c(c1C#N)CCCCC2	1	.	-2	2	93*
O=C(NC[C@H]1CC[C@H]2[C@H](CN2Cc2ccccc2F)O1)C1CC1	.	1	.	.	.
COC(=O)C(CC#Cc1ccc2c(c1)[C@]1(C(=O)N2)[C@H](c2ccc(O)cc2)N2[C@H](c3ccccc3)[C@H](c3ccccc3)OC(=O)[C@H]2[C@@H]1C(=O)N1CCc2cc(OC)c(OC)cc2C1)C(=O)OC	.	14	.	.	.
Cc1ccc(S(=O)(=O)c2ccc(C)cc2)cc1	-14	-9	-7	4	0
O=C(C[C@H]1CC[C@H]2[C@@H](COC[C@@H](O)CN2C(=O)c2ccc(F)cc2)O1)Nc1nccs1	.	-8	.	-8	.
O=C(C[C@@H]1C[C@H]2c3cc(NC(=O)C4CCOCC4)ccc3O[C@H]2[C@@H](CO)O1)NCc1cccnc1	.	1	.	8	.
CCOc1ccccc1CNC(=O)C1CCCN(c2nnc(C)c3c(C)n(-c4ccccc4)nc23)C1 (stereo not drawn)	24	63*	31	-13	11
Cn1c(=O)c2c(nc(N3CCc4ccccc4C3)n2Cc2ccccc2F)n(C)c1=O	13	.	47	.	61*
COc1ccc([C@H]2CC(=O)C=C(c3c(OC)cccc3OC)C2)cc1	-6	63*	8	-7	-2
Cn1nnnc1Sc1ncnc2scc(-c3cccc(S(C)(=O)=O)c3)c12	47*	-17	27	85*	61*
CC(C)(C)c1ccc(C(=O)NCCc2ccccc2)cc1	-31	33	43	-22	59*
C[C@@H]1CCCCO[C@H](CN(C)C)[C@H](C)CN([C@H](C)CO)C(=O)c2cc(NS(C)(=O)=O)ccc2O1	.	-10	.	12	.
COc1cccc(CN(C)C(=O)c2ccc(OCC(=O)Nc3cccc(C(F)(F)F)c3)c(OC)c2)c1	28	38	40	9	61*
COc1ccc(NC(=O)N2CCCCN3[C@H](C2)[C@@H](c2ccc(C#CCC(C)C)cc2)[C@@H]3CO)cc1	.	22	.	30	.
O=C(C1CC1)N1CC(=O)N2[C@H](CO)[C@@H](c3ccc(C#CC4CCCC4)cc3)[C@@H]2C1	.	14	.	-2	.
Cc1ccc2c(c1)c(/C=C/c1cc[n+](C)cc1)c(C)n2C	13	57*	37	7	16
COc1ccc(C#Cc2ccc3c(c2)[C@@H]2[C@@H](CCN2S(=O)(=O)C2=NC(C)C=N2)[C@H](CO)N3C)cc1 (stereo partly drawn)	.	-7	.	6	.
CC(C)(C)c1ccc(C(=O)NCc2ccccc2)cc1	-24	-32	-56	-148	-13
C[C@@H]1CN([C@@H](C)CO)C(=O)c2cccc(NS(=O)(=O)c3cccs3)c2O[C@@H]1CN(C)Cc1ccc(C(=O)Nc2ccccc2N)cc1	.	45	.	-44	.
C[C@H]1CN([C@@H](C)CO)C(=O)c2cc(-c3cncnc3)cnc2O[C@H]1CN(C)Cc1ccc(Oc2ccccc2)cc1	.	3	.	23	.
SMILES	EBV LMP1 NFkB	EWS-Fli block	TROY NFkB inh	LGR2 inh	TWEAK-Fn14 inh
C[C@H]1CCCCO[C@H](CN(C)CC2CCCCC2)[C@@H](C)CN([C@@H](C)CO)C(=O)c2cc(NC(=O)Nc3ccc(F)cc3)ccc2O1	.	49	.	13	.
O=C(CN1C(=O)NC(c2ccccc2)(c2ccccc2)C1=O)NCc1ccccc1	-2	-2	1	8	21
COc1ccc(CN(C)C(=O)c2ccc(OCC(=O)Nc3cccc(C(F)(F)F)c3)c(OC)c2)c(OC)c1	31	40	44	-2	50
C[C@H](CO)N1C[C@H](C)[C@H](CN(C)CC2CC2)Oc2ccc(NS(=O)(=O)c3ccc(F)cc3)cc2C1=O	.	.	.	5	.
CC1=CC(=C2C(=O)c3ccccc3C2=O)C=C(C)O1	-14	.	-51	-23	-27
C[C@@H]1CCCCO[C@H](CN(C)S(C)(=O)=O)[C@H](C)CN([C@@H](C)CO)C(=O)c2cc(NC(=O)Nc3ccccc3)ccc2O1	.	-14	.	8	.
CC(=O)N1c2ccc(S(=O)(=O)NCC3CCC(C(=O)Nc4cc(C)ccn4)CC3)cc2CC1C (stereo not drawn)	-4	.	30	31	56*
CCn1c2ccccc2c2cc(NC(=O)c3ccccc3-c3ccccc3C(=O)O)ccc21	52*	15	0	-4	-6
CN(C)C(=O)c1cccc(-c2ccccc2[C@H]2[C@@H](C#N)N(C(=O)C3CCCC3)[C@H]2CO)c1	.	-9	.	10	.
O=C(C1=C(Nc2ccccc2)c2ccccc2S(=O)(=O)N1)c1ccccc1	-9	5	55*	.	74*
CC=Cc1ccc2n(c1=O)C[C@@H]1[C@@H](CO)[C@H](C(=O)NC3CCCC3)[C@H]2N1Cc1ccncc1 (mixture of isomers)	.	-4	.	3	.
Cc1ccc(/C(N)=N/OC(=O)c2ccc(C)cc2Cl)cc1	10	28	75*	59*	85*
CC(C)NC(=O)Nc1ccc2c(c1)CC(=O)N([C@H](C)CO)C[C@@H](C)[C@H](CN(C)C(=O)Nc1ccccc1)O2	.	3	.	-5	.
C[C@@H]1CCCCO[C@H](CN(C)S(=O)(=O)c2ccccc2)[C@H](C)CN([C@H](C)CO)C(=O)c2cc(NS(=O)(=O)c3ccc(F)cc3)ccc2O1	.	16	.	7	.
C[C@@H]1CCCCO[C@H](CN(C)CC2CC2)[C@H](C)CN([C@@H](C)CO)C(=O)c2cc(NS(=O)(=O)c3cccs3)ccc2O1	.	-4	.	-1	.
COc1ccc(-c2[nH]c(-c3ccc4c(c3)OCO4)nc2-c2ccccc2)cc1	6	.	60*	.	31
CN1CCN(c2ccc3sc(-n4ccc5ccccc54)nc3c2)CC1	9	40	80*	39	65*
CN(C)c1ccc(/C=C/c2ccc3c4ccccc4ccc3[n+]2-c2ccccc2)cc1	-19	62*	72*	?	74*
S=C(Nc1cccc2ccccc12)Nc1cccc2ccccc12	-4	-45	49	-4	92*
Cc1ccc2c(c1)-c1cc(C)ccc1C2=O	-5	-11	-24	-3	64*
COc1cc(-c2noc(C)c2C#Cc2ccccn2)cc(OC)c1OC	5	54*	8	-7	-8
O[C@H]1CN(CC2CCCCC2)[C@@H](c2ccc(Cl)cc2)C[C@@H]1n1cc(-c2ccc(F)cc2)nn1	3	6	10	5	50*
COc1ccc(OCc2cc(C(=O)N(C)C3CCOCC3)no2)c2ccccc12	-9	.	-34	-60	79*
O=C(C[C@H]1C[C@H]2c3cc(NC(=O)CC4CC4)ccc3O[C@H]2[C@@H](CO)O1)NCc1ccccc1F	.	-12	.	-8	.
CC(C)=CCCC(C)N(C=O)C(C)CCC=C(C)C (stereo not drawn)	-10	.	50*	.	53*
CN1CCc2c(sc(/N=C/c3cc(Cl)ccc3O)c2C#N)C1	-34	-88	74*	-90	65*

Screening results deposited in PubChem by several laboratories.
